# Reference: the supplement of paper PMC8728848
# Only a selection was taken, and the strongest signals are over-represented in it overall.
# B1: rAAL-2 (Agrocybe aegerita) (protein)
# chain: MTSNVITQDLPIPVASRGFADIVGFGLDGVVIGRNAVNLQPFLAVKNFAQNAGGWLTTKHVRLIADTTGTGKGDIVGFGNAGVYVSVNNGKNTFADPPKMVIANFGYDAGGWRVEKHLRYLADIRKIGRADIIGFGEKGVLVSRNNGGLNFGPATLVLKDFGYDAGGWRLDRHLRFLADVTGNGHLDIVGFGDKHVFISRNNGDGTFAPAKSVIDNFCIDAGGWKIGDHPRFVADLTGDGTADIIGCGKAGCWVALNNGGGVFGQVKLVINDFGTDKGWQAAKHPRFIADLTGNGRGDVVGFGNAGVYVALNNGDGTFQSAKLVLKDFGVQQGWTVSKHRRFVVDLTGDGCADIIGFGEKETLVSYNDGKGNFGPVKALTNDFSFSGGKWAPETTVCWMANLDSSRH
# Legend:
# Test in all cases: glycan array binding signal (z-score within array); higher = stronger binding
# Conditions in all cases: glycan notation: IUPAC condensed, linker removed
# [1] = molecular target: GlcNAc(a1-4)Gal(b1-4)GlcNAc(b1-3)Gal(b1-4)GlcNAc(b1-3)Gal(b1-4)GlcNAc
# Summary of the method: (§1)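 The Consortium for Functional Glycomics database supplied 3228 glycan arrays, of which those lacking an available protein sequence were dropped. The binding signal, a within-array Z-score, was averaged across arrays of the same protein sequence and across linkers. Negative scores can be read as non-binding.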
# [2] = molecular target: GlcNAc(a1-4)Gal(b1-4)GlcNAc(b1-3)Gal(b1-4)[Fuc(a1-3)]GlcNAc(b1-3)Gal(b1-4)[Fuc(a1-3)]GlcNAc
# Summary of the method: as §1
# [3] = molecular target: GlcNAc(b1-2)Man(a1-3)[GlcNAc(b1-4)][GlcNAc(b1-2)Man(a1-6)]Man(b1-4)GlcNAc(b1-4)[Fuc(a1-6)]GlcNAc
# Summary of the method: as §1
# [4] = molecular target: GlcNAc(b1-3)Gal(b1-4)GlcNAc
# Summary of the method: as §1
# [5] = molecular target: GlcNAc(b1-3)Gal(b1-4)GlcNAc(b1-3)Gal(b1-4)GlcNAc(b1-2)Man(a1-3)[GlcNAc(b1-3)Gal(b1-4)GlcNAc(b1-3)Gal(b1-4)GlcNAc(b1-2)Man(a1-6)]Man(b1-4)GlcNAc(b1-4)GlcNAc
# Summary of the method: as §1
# [6] = molecular target: GlcNAc(b1-3)Gal(b1-4)GlcNAc(b1-3)Gal(b1-4)GlcNAc(b1-2)Man(a1-3)[GlcNAc(b1-3)Gal(b1-4)GlcNAc(b1-3)Gal(b1-4)GlcNAc(b1-2)Man(a1-6)]Man(b1-4)GlcNAc(b1-4)[Fuc(a1-6)]GlcNAc
# Summary of the method: as §1
# [7] = molecular target: GlcNAc(b1-3)Gal(b1-4)GlcNAc(b1-3)Gal(b1-4)GlcNAc(b1-3)Gal(b1-4)GlcNAc(b1-2)Man(a1-3)[GlcNAc(b1-3)Gal(b1-4)GlcNAc(b1-3)Gal(b1-4)GlcNAc(b1-3)Gal(b1-4)GlcNAc(b1-2)Man(a1-6)]Man(b1-4)GlcNAc(b1-4)[Fuc(a1-6)]GlcNAc
# Summary of the method: as §1
# [8] = molecular target: GlcNAc(b1-3)Gal(b1-4)GlcNAc(b1-3)Gal(b1-4)GlcNAc(b1-3)Gal(b1-4)GlcNAc(b1-3)Gal(b1-4)GlcNAc(b1-2)Man(a1-3)[GlcNAc(b1-3)Gal(b1-4)GlcNAc(b1-3)Gal(b1-4)GlcNAc(b1-3)Gal(b1-4)GlcNAc(b1-3)Gal(b1-4)GlcNAc(b1-2)Man(a1-6)]Man(b1-4)GlcNAc(b1-4)GlcNAc
# Summary of the method: as §1
# [9] = molecular target: GlcNAc(b1-3)Gal(b1-4)GlcNAc(b1-3)Gal(b1-4)GlcNAc(b1-3)Gal(b1-4)GlcNAc(b1-3)Gal(b1-4)GlcNAc(b1-2)Man(a1-3)[GlcNAc(b1-3)Gal(b1-4)GlcNAc(b1-3)Gal(b1-4)GlcNAc(b1-3)Gal(b1-4)GlcNAc(b1-3)Gal(b1-4)GlcNAc(b1-2)Man(a1-6)]Man(b1-4)GlcNAc(b1-4)[Fuc(a1-6)]GlcNAc
# Summary of the method: as §1
# [10] = molecular target: GlcNAc(b1-3)GalNAc
# Summary of the method: as §1
# [11] = molecular target: GlcNAc(b1-3)[GlcNAc(b1-4)][GlcNAc(b1-6)]GlcNAc
# Summary of the method: as §1
# [12] = molecular target: GlcNAc3Prop(b1-4)GlcNAc
# Summary of the method: as §1
# [13] = molecular target: Neu5Ac(a2-3)Gal(b1-3)GalNAc(b1-3)Gal(a1-4)Gal(b1-4)Glc
# Summary of the method: as §1
# [14] = molecular target: Neu5Ac(a2-3)Gal(b1-3)GalNAc(b1-4)[Neu5Ac(a2-8)Neu5Ac(a2-3)]Gal(b1-4)Glc
# Summary of the method: as §1
# [15] = molecular target: Neu5Ac(a2-3)Gal(b1-3)[Fuc(a1-4)]GlcNAc
# Summary of the method: as §1
# [16] = molecular target: Neu5Ac(a2-3)Gal(b1-4)Glc
# Summary of the method: as §1
# [17] = molecular target: Neu5Ac(a2-3)Gal(b1-4)GlcNAc
# Summary of the method: as §1
# [18] = molecular target: Neu5Ac(a2-3)Gal(b1-4)GlcNAc(b1-2)Man(a1-3)[GlcNAc(b1-4)][Neu5Ac(a2-3)Gal(b1-4)GlcNAc(b1-2)Man(a1-6)]Man(b1-4)GlcNAc(b1-4)GlcNAc
# Summary of the method: as §1
# [19] = molecular target: Neu5Ac(a2-3)Gal(b1-4)GlcNAc(b1-2)[Neu5Ac(a2-3)Gal(b1-4)GlcNAc(b1-6)]Man(a1-6)[Neu5Ac(a2-3)Gal(b1-4)GlcNAc(b1-2)Man(a1-3)][GlcNAc(b1-4)]Man(b1-4)GlcNAc(b1-4)GlcNAc
# Summary of the method: as §1
# [20] = molecular target: Neu5Ac(a2-6)Gal(b1-4)Glc
# Summary of the method: as §1
# [21] = molecular target: Neu5Ac(a2-6)Gal(b1-4)GlcNAc(b1-2)Man(a1-3)[Neu5Ac(a2-3)Gal(b1-4)GlcNAc(b1-2)Man(a1-6)]Man(b1-4)GlcNAc(b1-4)GlcNAc
# Summary of the method: as §1
# [22] = molecular target: Neu5Ac(a2-6)Gal(b1-4)GlcNAc(b1-3)Gal(b1-4)GlcNAc(b1-3)Gal(b1-4)GlcNAc(b1-2)Man(a1-3)[Neu5Ac(a2-6)Gal(b1-4)GlcNAc(b1-3)Gal(b1-4)GlcNAc(b1-3)Gal(b1-4)GlcNAc(b1-2)Man(a1-6)]GalNAc
# Summary of the method: as §1
# [23] = molecular target: Neu5Ac(a2-6)GalNAc(b1-4)GlcNAc
# Summary of the method: as §1
# [24] = molecular target: Neu5Gc(a2-8)Neu5Gc(a2-3)Gal(b1-4)GlcNAc(b1-3)Gal(b1-4)GlcNAc
# Summary of the method: as §1
binder,measurement,setting,value
B1,glycan array binding signal (z-score),[1],6.15
same,glycan array binding signal (z-score),[2],3.9
same,glycan array binding signal (z-score),[3],-0.068
same,glycan array binding signal (z-score),[4],4.11
same,glycan array binding signal (z-score),[5],3.92
same,glycan array binding signal (z-score),[6],4.05
same,glycan array binding signal (z-score),[7],4.52
same,glycan array binding signal (z-score),[8],4.12
same,glycan array binding signal (z-score),[9],3.97
same,glycan array binding signal (z-score),[10],0.798
same,glycan array binding signal (z-score),[11],-0.339
same,glycan array binding signal (z-score),[12],0.177
same,glycan array binding signal (z-score),[13],-0.228
same,glycan array binding signal (z-score),[14],-0.103
same,glycan array binding signal (z-score),[15],-0.392
same,glycan array binding signal (z-score),[16],-0.151
same,glycan array binding signal (z-score),[17],-0.177
same,glycan array binding signal (z-score),[18],-0.314
same,glycan array binding signal (z-score),[19],-0.33
same,glycan array binding signal (z-score),[20],-0.303
same,glycan array binding signal (z-score),[21],-0.237
same,glycan array binding signal (z-score),[22],0.107
same,glycan array binding signal (z-score),[23],-0.288
same,glycan array binding signal (z-score),[24],-0.178
